The test concerns the target Hexose transporter 1 (Plasmodium falciparum) (UniProt O97467). In words: ST_JUDE_LEISH: Cytotoxicity at 2uM final concentration against transgenic Leishmania Mexicana promastigotes LmPfHT that are glucose transport deficient and complemented with the Plasmodium falciparum hexose transporter. Activity is measured by DNA content using SYBR green in vitro. Type of test: functional.
Usually inhibition stands for the relative decrease from the control value, in per cent. Turning to `c1ccc2c(CNCCCCCCNCc3c(OCC4CC4)ccc4ccccc34)c(OCC3CC3)ccc2c1`, the inhibition was determined as 69.8%.
Then `COc1ccc2nccc([C@@H](O)CN3CCC(NCc4cc5ccccc5o4)CC3)c2c1`, with 15.3%.
As for `CC1=C(C(=O)Nc2cc3cn[nH]c3cc2F)C(c2cccc(NS(C)(=O)=O)c2)CC(=O)N1` (centres undefined), the figure is 1.97%; as for `Cc1c(C(=O)C2CC2CN2CCC(N3CCCCC3)CC2)sc2ccccc12` (centres undefined), -0.31%; as for `CCCCN(CCCC)CCNC(=O)c1cccc(NC(=O)N2CCc3cc(SC)c(C(F)(F)F)cc32)c1`, 4.24%.
In the case of `CN(CCc1ccccc1)c1ncc(-c2ccccc2CNCc2ccccc2O)cn1`, the inhibition was -1.17%.
Then `Cc1cc(-c2cccc3c(C(=O)N4CCc5cc6nccc(N7CCCN(C)CC7)c6cc54)cccc23)cc(C)n1`, with 1.02%.
Then `CCOc1cc2ncnc(Nc3ccc(OCc4ccccc4Br)c(OC)c3)c2cc1OCC`, with 5.15%.
On to `COc1cccc(CCNc2nc(NCc3ccccc3)c3cc(OC)c(OC)cc3n2)c1`, for which the inhibition was 5.93%.
As for `COc1cc(C)nc2ccc(NC(=O)Nc3cccc4ccccc34)cc12`, the figure is 5.33%.
With `O=C(NCCCN1CCC(NC(=O)c2ccc(-c3cccnc3)cc2)CC1)c1ccc(Cl)c(Cl)c1`, the inhibition worked out at 1.38%.
On to `COc1ccc(C(=O)N2CCC3(CC2)C(=O)N(CC(=O)NCC2CCCCC2)CN3c2ccccc2)c(OC)c1`, for which the inhibition is 7.03%.
For the compound `O=C(c1cc(-c2cccs2)n[nH]1)N1CCN(S(=O)(=O)c2ccc(Cl)cc2)CC1`, the inhibition came to 2.77%.
Then `O=C(Nc1ccc(F)c(Cl)c1)NC1CCN(c2ccnc3cc(Cl)ccc23)C1` (centres undefined), with 6.38%; and `CSC1=NC(=Nc2c(C)cccc2C)C2(CCCCC2)N1c1ccccc1Cl`, with -1.21%; and `CC1CCN(c2nc(C(=O)NCCc3ccc(Cl)c(Cl)c3)c(C(C)C)s2)CC1`, with 0.99%.
For `NC1CCN(Cc2ccc(-c3ccc(-c4nc5cc(F)ccc5[nH]4)s3)cc2)C1` (centres undefined), the inhibition worked out at 4.62%.
In the case of `Nc1cc(C(F)(F)F)ccc1Cl`, the inhibition was -2.13%.
For `O=C(NCCCCNCC(Cc1cccc(O)c1)c1ccccc1)c1ccc(NC(=O)c2ccc(Cl)cc2)cc1` (centres undefined), the inhibition was -3.38%.
Then `CC(=O)Nc1cccc(C(=O)Nc2ccc(-c3ccc(-c4nc5cccc(C)c5[nH]4)s3)cc2)c1`, with 1.16%.
For the compound `CCN(CC)CCCNc1ncc2c(-c3ccc(NC(=O)Nc4cc(C(F)(F)F)ccc4F)cc3)nn(C)c2n1`, the inhibition was found to be 4.18%.
In the case of `Nc1ncc(Cc2cc(Cl)c(N)c3ncccc23)c(N)n1`, the inhibition is 2.88%.
Consider `Cc1nc(NCc2ccccc2)cc(NCC(O)c2ccc(O)cc2)n1` (centres undefined), for which the inhibition came to 8.57%.
`CCOc1ccc2c(c1)OC(c1ccccc1)(C(F)(F)F)NC2=O` (centres undefined): the inhibition is -0.92%.
`Fc1cccc(COc2ccc(Nc3ncnc4sc(C#C[C@H]5CC[C@H](CN6CCOCC6)N5)cc34)cc2Cl)c1`: the inhibition is -0.26%.
As for `O=C(Nc1ccc2nc3n(c(=O)c2c1)CCCCC3)C(=O)N1CCC(Cc2ccccc2)CC1`, the inhibition amounted to 0.77%.
Take `Clc1ccc2c(N3CCN(CCN4CCN(c5ccnc6cc(Cl)ccc56)CC4)CC3)ccnc2c1`: the inhibition was found to be 0.23%.
Turning to `CCN(CC)CCCC(C)Nc1nc(C=Cc2ccc(Br)cc2)nc2cc(Cl)ccc12` (centres undefined), the inhibition came to 9.25%.
Then `CC(C)Oc1cc(-c2ccc(S(C)(=O)=O)cc2)nc(N(Cc2cccc(F)c2F)Cc2cccc(F)c2F)n1`, with 0.65%; and `CC(CN(C)C)C(=O)Nc1cccc(-c2ccc(-c3nc4cc(F)ccc4[nH]3)s2)c1` (centres undefined), with 2.55%.
As for `O=C(Nc1ccc(N2CCC(Nc3ccccn3)CC2)cc1)c1cnc(Cl)c(Cl)c1`, the figure is 10.4%.
Then `c1cc(CNCCc2ccncc2)cc(-c2ccc(-c3nc4ccccc4[nH]3)cc2)c1`, with 2.38%; and `Cc1n[nH]c2ccc(-c3cc(OC[C@@H](N)Cc4ccccc4)cnc3-c3cc4ccccc4s3)cc12`, with 3.69%.
With `O=C(Nc1ccc2c(c1)OCO2)NC1CCN(c2ccnc(Nc3ccc(F)cc3)n2)C1` (centres undefined), the inhibition is 6.37%.
Turning to `Cc1cc(O)nc(NC(=N)NOCc2ccccc2)n1`, the inhibition amounted to 1.03%.
In the case of `CCCCCCn1c2c(c(=N)c3c1CCC3)CCCC2`, the inhibition came out at 77.5%.
Consider `CN(C)Cc1c(O)ccc2[nH]c(-c3ccc(OC(F)(F)F)cc3)nc12`, for which the inhibition was determined as 3.22%.
As for `COc1ccc2c(=NN=Cc3cccc(F)c3)cc(C)[nH]c2c1`, the inhibition was 4.27%.
For `O=C(Nc1ccc(S(=O)(=O)N2CCCCC2)cc1)c1cc(-c2ccccc2O)n[nH]1`, the inhibition is 12%.

The values above are taken from ChEMBL document CHEMBL3433997, “St. Jude Leishmania screening dataset” (2016).
